# ELG1 DNA repair – inhibitors of ELG1-dependent DNA repair in HEK293T cells | 2.3% of 330,000 active | HEK293T ELG1-luciferase reporter, luminescence, 16 h; DNA damage induced by 5-fluorouridine | Potency, µM (top dose mostly 46.1 µM), for inactives: at the highest dose activity change, negative = inhibition, most hits filed as inhibitors; further: potency means the concentration at half of the fitted maximal effect; nearly all actives have a fitted effect of over 55% in size
#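 5-Fluorouridine DNA damage + compound/DMSO, 2,000 cells/well, 16 h, 37 °C/5% CO2. ONE-Glo, 30 min RT, luminescence. Readout = decrease in reporter signal.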
# IL-1B inflam inh – blocks inflammasome-driven IL-1 beta release; THP-1 LPS/ATP IL-1B secretion, AlphaLISA, 16 h; active compounds read low; activity change, % at 57.5 µM; 4.7% of 360,000 active; in the data active means activity change below about -50%; inconclusive means mostly about -30% to -49%
#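 THP-1 cells pretreated 1 hr with compounds (up to 57.5 uM final), then stimulated with LPS (250 ng/mL final) plus ATP (1.25 mM final); secreted IL-1B measured by AlphaLISA after 16 hr, decreased signal indicating inhibition.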
# TDP1 cell noCPT – qHTS for Inhibitors of human tyrosyl-DNA phosphodiesterase 1 (TDP1): qHTS in cells in absence of CPT. DT40 Tdp1-/- hTDP1 cells, no CPT, ATP luminescence, 48 h. Potency, µM (highest dose often 46.2 µM), for the others: at the highest dose activity change, negative = growth inhibition, actives largely listed as inhibitors. 15% of 420,000 active; further: potency means the concentration at half of the fitted maximal effect; nearly all actives have a fitted effect of over 55% in size
#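 Growth kinetics read by CellTiter-Glo luminescence after ≥48 hr at 37 °C. Cells: DT40 Tdp1-/- stably carrying human TDP1, 400 per well, compound exposure in the absence of CPT (DMSO vehicle).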
# DT40 TDP1 CPT – DT40-hTDP1 cell growth loss with CPT. chicken DT40 Tdp1-/-;hTDP1 cells + 20 nM CPT, ATP luminescence, 48 h. Potency, µM (titrated, usually from 46.2 µM), without a hit: at the highest dose activity change, negative = growth inhibition, usual class: inhibitors. 12% of 420,000 active; further: potency means the concentration at half of the fitted maximal effect; nearly all actives have a fitted effect of over 55% in size
#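 Cell growth measured by CellTiter-Glo luminescence after a minimum 48 h, 37 C compound exposure with 20 nM CPT in Tdp1-knockout DT40 cells stably expressing hTDP1, seeded 400/well; qHTS titration format.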
# HT1080NT lethal – kills 2HG-producing HT-1080-NT fibrosarcoma cells | HT-1080-NT fibrosarcoma viability, CellTiter-Glo ATP luminescence, 48 h | Potency, µM (series often up to 46.1 µM), inactives show at the highest dose activity, negative = less viability, actives largely listed as cytotoxic | 1.6% of 360,000 active;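 further: NT is the 2HG producing partner of a matched IDH1 knockdown line; potency means the concentration at half of the fitted maximal effect; 0% = DMSO-treated cells and -100% = media-only wells without cells; nearly all actives have a fitted effect of over 55% in size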
#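 A 48-hour cytotoxicity screen used HT-1080-NT cells plated 2 hours before compound delivery. ATP-based CellTiter-Glo luminescence measured viability, normalized to DMSO and no-cell controls.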
# HT1080 IDH1KD tx – kills HT-1080 cells with IDH1 knockdown. HT-1080 IDH1 knockdown viability, ATP luminescence, 48 h. Potency, µM (series often up to 46.1 µM), inactives show at the top dose activity, negative = toxicity, actives largely listed as cytotoxic. 2% of 360,000 active;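 further: potency means the concentration at half of the fitted maximal effect; 0% = DMSO wells and -100% = cell-free medium wells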
#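 After a 2 h attachment period, IDH1KD HT-1080 cells took pin-transferred compound for 48 h at 37 °C; ATP-based luminescence after 10 min room-temperature reagent incubation reported viability.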
# Starred values were filed as active, the others as inactive; u = inconclusive; x = no result given; [ ] = remark or other dose. Sampled rows, rich in hits. Any-hit rate of the full collection: about 19%. Unless noted, the call rests on the fitted dose curve; in most records, active means well fitted curve in the direction sought with a large enough effect; inconclusive means small, poorly fitted or top-dose-only effect, or another doubt; inactive means no such curve, though single readings can be large; an effect the other way counts as inactive or inconclusive. Unless noted, on the % scale 0 is the no-effect control and ±100 the full control effect.
SMILES,ELG1 DNA repair,IL-1B inflam inh,TDP1 cell noCPT,DT40 TDP1 CPT,HT1080NT lethal,HT1080 IDH1KD tx
CCCSc1nsc(NC(=O)Nc2ccc(F)cc2F)n1,u,-28,4.1µM*,5.2µM*,u,4%
Cc1ccc(-c2csc3ncn(-n4c(C)ccc4C)c(=O)c23)o1,16%,-1,18µM*,23µM*,0%,0%
O=c1oc2cc(O)ccc2s1,3%,-1,u,u,-26%,-10%
O=C(N/N=C/c1ccc(F)cc1)c1c(O)c2ccccc2[nH]c1=O,u,0,5.2µM*,4.6µM*,-2%,0%
Cc1sc2nc(COC(=O)c3ccc(N4CCCC(C)C4)c([N+](=O)[O-])c3)[nH]c(=O)c2c1C (stereo not drawn),-18%,8,16µM*,u,3%,-2%
COc1ccc(OCc2ccc(-c3nc(C#N)c(N4CCN(C)CC4)o3)o2)cc1,x,x,15µM*,u,x,x
COc1cc(C(=O)OCC(=O)N2CCCCCC2)c([N+](=O)[O-])cc1OC,-7%,23,-7%,u,7%[9.24 µM],5%
CC1=CC2=NC(=O)C(c3ccccc3)C(=O)N2C=C1 (stereo not drawn),x,31,-9%,-1%,0%,1%
Nc1ccc(NC(=O)CCN2CCOCC2)cc1,29%,2,-14%,-2%,20%,12%
COc1ccccc1CNC(=O)c1cc(S(=O)(=O)N2CCCCC2)c[nH]1,-2%,0,-7%,0%,1%,0%
COc1ccc2c(CNCc3cccs3)c(C(=O)O)n(Cc3cccc(F)c3)c2c1,x,x,u,-8%,x,x
CNS(=O)(=O)c1cc(Nc2ncnc3sccc23)ccc1C,-18%,-30,u,15µM*,5%,7%
C[C@H](CO)N1C[C@H](C)[C@@H](CN(C)Cc2ccc3c(c2)OCO3)Oc2c(NC(=O)C3CCCCC3)cccc2C1=O,-5%,u,23µM*,21µM*,-8%,-11%
Cc1cccc(NC(=O)c2sc3nc4c(cc3c2N)CN(C(C)C)CC4)c1,x,x,u,21µM*,x,x
CCn1cc(Cl)c(C(=O)Nc2c(C)nn(Cc3c(F)c(F)c(F)c(F)c3F)c2C)n1,-6%,-8,u,15µM*,7%,0%
O=C(Nc1ccc(-c2nc3ccccc3o2)c(O)c1)c1ccccc1,x,x,18µM*,u,x,x
O=C(Nc1ccccc1Cl)C1CCCN(S(=O)(=O)c2cccc3cccnc23)C1 (stereo not drawn),-5%,-18,u,u,-5%,-6%
CCOC(=O)c1c(C)[nH]c(CCC(=O)Nc2c(C)cccc2CC)c1C,x,x,16µM*,u,x,x
N#CCC(=O)Nc1ccc(C(=O)NCc2ccccn2)cc1,2%,-10,6%,0%,11%,6%
COc1cc(NC(=O)CN2CCN(S(=O)(=O)c3ccc(C(C)C)cc3)CC2)cc(OC)c1,u,u,u,-28%,-2%,-6%
NC(=O)NCCC1=CCCCC1,5%,-9,-13%,-8%,6%,-2%
Cc1ccc(S(=O)(=O)N2[C@@H](c3ccc(C(C)C)cc3)C(C(=O)O)=C[C@H]2C(C)(C)C)cc1,4%,165,-29%,u,-3%,-12%
Cc1ccc(CNC(=O)C2CCN(S(=O)(=O)c3ccc(F)cc3)CC2)cc1,x,x,-23%,-20%,x,x
CC(C)NC(=O)C1CCC(Cn2c(=O)c3sccc3n(CC(=O)N3CCCC3)c2=O)CC1 (stereo not drawn),x,x,5%,-2%,x,x
CCC1=NN2C(=N)/C(=C\c3ccc(OCCOc4ccccc4OC)cc3)C(=O)N=C2S1,0%,-3,1%,7%,-8%,6%
SMILES,ELG1 DNA repair,IL-1B inflam inh,TDP1 cell noCPT,DT40 TDP1 CPT,HT1080NT lethal,HT1080 IDH1KD tx
Cc1ccc(-n2nc(C)c3c(C(=O)Nc4ccc(C)cc4Cl)cc(C)nc32)cc1,x,x,u,-24%,x,x
CC(=O)c1c(C)[nH]c(C(=O)OCC(=O)Nc2ccccc2Cl)c1C,8.2µM*,127,15µM*,16µM*,-30%,-18%
COc1cc(C(=O)NN=Cc2ccc(N(C)C)cc2)cc(OC)c1OC,x,0,0.92µM*,0.92µM*,3.7µM*,2.9µM*
CC1(C)OC(=O)C2=C(C[C@@H](C3CCCCC3)O[C@H]2c2ccc(F)cc2)O1,x,-26,u,-19%,-24%,-24%
COc1ccc(C(=O)C2CCN(C(=S)NCCc3ccc(OC)c(OC)c3)CC2)cc1,21µM*,-10,12µM*,16µM*,-4%,-21%
COc1cccc2cc(-c3cc(=O)oc4cc(C)c(OCC(C)=O)cc34)oc12,5.2µM*,39,-27%,u,-4%,-1%
Cc1ccc(Cc2c(-c3ccc(Cl)cc3)nc3c(C)cc(Br)cn23)cc1,x,81,16µM*,23µM*,u,16µM*
O=C(CSc1nnc(CNC(=O)C23CC4CC(CC(C4)C2)C3)n1-c1ccc(F)cc1)Nc1ccc(F)cc1,u,13,u,u,-16%,-24%
